Measured values published in PubChem BioAssay AID504444 (National Center for Advancing Translational Sciences (NCATS), 2011).
The campaign covered roughly 360,000 compounds. About 7,500 (2.1%) were called active. Inconclusive results (about 20%) are left out. The call rests on the fitted dose curve; in most records, active means well fitted inhibition curve with a large enough effect; inconclusive means small, poorly fitted or top-dose-only effect, or effect the other way; inactive means flat fitted curve, though single readings scatter. The sample as a whole holds a higher share of actives than the screen did.

Assay: Nrf2 qHTS screen for inhibitors; further: nearly all actives have a fitted effect of over 60% in size
Conditions: A549 ARE-Fluc reporter, luciferase luminescence, 18-24 h; series mostly up to 46 µM; activity change, negative = inhibition: at the top concentration
Procedure, shortened: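 Nrf2 function is reported as luminescence of an ARE-controlled luciferase in A549 cells. Compounds were tested at several concentrations, and a CellTiter-Fluor read on the same wells flagged cytotoxicity.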
On the % scale 0 is the no-effect control and ±100 the full control effect; potency means the concentration at half of the fitted maximal effect.

Activity change, negative = inhibition, inactive:
N#CN1CCC(NS(=O)(=O)c2cccc(F)c2)C1 (configuration not stated) 14.3%
CCCN(C(=O)Cn1cc(S(=O)(=O)N2CCN(c3ccccc3F)CC2)c2ccccc2c1=O)c1cccc(C)c1 11.7%
CCOC(=O)N1CCC(NC(=O)c2cnn(-c3cccc(C)c3)c2C2CCN(C(=O)OC(C)(C)C)CC2)CC1 11.3%
CN(C)CCCN(C(=O)c1ccc(S(=O)(=O)N2CCCCCC2)cc1)c1nc2cc3c(cc2s1)OCCO3 18.3%
O=C(Nc1c(Br)cc2c(c1Br)Cc1cc([N+](=O)[O-])ccc1-2)C(Cl)Cl 1.16%
Cc1ccccc1NC(=O)c1cc(S(=O)(=O)Nc2cccc(C(=O)O)c2)ccc1Cl 9.1%
O=C(c1ccncc1)N1CCN(S(=O)(=O)c2cc(C(F)(F)F)cc(C(F)(F)F)c2)CC1 -0.0458%
CC(C)(C)OC(=O)N1CCC(C(=O)Nc2cccc(C(=O)NCCc3ccccc3)c2)CC1 -0.0845%
Cc1ccccc1NC(=O)c1ccccc1NS(=O)(=O)c1cccc2cccnc12 -4.28%
CC(C)(CNC(=O)Cc1ccc(Cl)cc1Cl)N1CCOCC1 1.4%
COc1cccc(CNCCSc2nnnn2C)c1OCc1ccccc1Cl -11.2%
CCOc1ccc(NC(=O)c2ccc(NC(=O)COC(=O)c3ccc(NC(=O)CC#N)cc3)cc2)cc1 12.3%
Cc1ccc(C(=O)OCC(=O)N2CCCCCC2)cc1S(=O)(=O)N1CCOCC1 8.03%
O=C(CN1CCN(c2ccccn2)CC1)Nc1ccc(Br)cc1 -6.26%
CC1CCCN(C(=O)Cn2c(=O)oc3cc(S(=O)(=O)N4CCCCC4C)ccc32)C1 (configuration not stated) -8.33%
COc1ccc(-c2cn3nc(N4CCC(C(=O)Nc5cccc(C)c5C)CC4)sc3n2)cc1 8.32%
COc1ccc(NC(=O)CCN2CCN(CCO)CC2)cc1 3.24%
Cc1cc(C)cc(C(=O)NC(CC(N)=O)c2ccc(N3CCC(N4CCCCC4)CC3)c([N+](=O)[O-])c2)c1 (configuration not stated) -6.31%
CC(C)Cn1c(=O)c2ccccc2n2c(-c3cccc(Cl)c3)nnc12 0.39%
CC(=O)c1ccc(NC(=O)CCc2nc(-c3ccc(C)cc3)no2)cc1 -3.05%
CCS(=O)(=O)c1ccc2oc(SCC(=O)N3c4ccccc4CC3C)nc2c1 (configuration not stated) -41.5%
Cc1cccc(N2O[C@H]3C=CC2CCCC3)n1 26.1%
COc1ccc(CC2c3cc(OC)c(OC)cc3CC[N+]2(C)CCC(=O)OCCCCCOC(=O)CC[N+]2(C)CCc3cc(OC)c(OC)cc3C2Cc2ccc(OC)c(OC)c2)cc1OC (configuration not stated) 3.93%
Cc1cccc(C)c1NC(=O)COC(=O)c1c(C)nn(-c2ccccc2)c1C -16.5%
C/C(CC(=O)Nc1ccc(C)cc1C)=N\NC(=O)C(C)C -7.5%
Cc1cccc(NC(=O)c2ccc(COc3ccccc3[N+](=O)[O-])o2)n1 -18.1%
Cc1nc(SCCOc2ccc(Cl)cc2)[nH]c(=O)c1Cc1ccccc1 -1.25%
CC(C)c1ccc(NC(=O)Cn2c3ncccc3c(=O)n2-c2ccccc2)cc1 7.72%
Cc1ccc(C)n1-c1nnc(N2CCC(C(=O)NCc3ccc(F)cc3)CC2)s1 0.0316%
COc1cc(OC)cc(-c2nc3nc(C)c(CCC(=O)Nc4ccccc4)c(C)n3n2)c1 -0.881%
CN1CCN(C2(CNC(=O)COc3ccc(C(C)(C)C)cc3)CCCCC2)CC1 23.4%
CC1(C)C(=O)CCC2(C)C1=CCC1C2C(=O)CC2(C)C1CCC2(O)C(=O)CO (configuration not stated) 5.06%
Oc1ccc(-c2nc3ccccc3nc2-c2ccc(O)cc2O)c(O)c1 2.55%
O=c1n(Cc2cccc(C(F)(F)F)c2)c2ccccc2c2nc(-c3ccccc3)nn12 -0.836%
CC(C)NC(=O)Nc1cccc2c1O[C@H](CN(C)S(=O)(=O)c1cccs1)[C@@H](C)CN([C@H](C)CO)C2=O 4.9%
CCN(CC)C(=O)[C@H]1C[C@H](CC(=O)NCC23CC4CC(CC(C4)C2)C3)C(=O)N2CCc3c([nH]c4cc(CCC(=O)N(C)C)ccc34)[C@]12C 3.36%
CCc1nnc(NC(=O)C2CCCN2S(=O)(=O)c2ccccc2)s1 (configuration not stated) -12.7%
Cc1ccc(C(=O)OCC(=O)NCc2cc(C)c(O)c(C)c2)cc1S(=O)(=O)N1CCCCC1 2.12%
COc1ccc(CNC(=O)COC(=O)c2ccc(C)c(S(=O)(=O)N3CCOCC3)c2)cc1OC -8.32%
COc1ccc(-c2onc(C)c2C)cc1S(=O)(=O)NCc1cccs1 -14.2%
O=C(C(Cl)Cl)N1CCN(c2ccccn2)CC1 -1.05%
CCc1ccc(C2C(C(=O)Nc3ccccc3)=C(C)Nc3c(C(=O)Nc4ccc(C)cc4)cnn32)cc1 (configuration not stated) -7.44%
CC(C)Cn1c(N)c(C(=O)COC(=O)C2CCCN2C(=O)c2cccs2)c(=O)n(C)c1=O (configuration not stated) -14.3%
CN(C)c1ccc(/C=N\S(=O)(=O)c2ccccc2)cc1 0.274%
Cc1cccc(C(=O)N2c3nc(-c4ccco4)nn3C3(CCCCC3)[C@@H]3CCCC[C@@H]32)c1 -10.5%
COc1ccc(C(F)(F)F)cc1NC(=O)c1sc2nc(-c3cccs3)ccc2c1N 1.83%
CN(C(=O)c1cccc(NC(=O)Cc2ccc(NC(=O)C3CCCN(C(=O)C4CC4)C3)cc2)c1)C1CC1 (configuration not stated) -18.1%
CCOC(=O)C/C(C)=N\Nc1ccc([N+](=O)[O-])cc1[N+](=O)[O-] -12.2%
O=[S+]([O-])(c1ccc(OC(F)(F)F)cc1)N1CCN([S+](=O)([O-])c2ccc3c(c2)OCCO3)CC1 16.6%
N#CCCN(C(=O)COC(=O)c1ccc2c(c1)OCCO2)c1ccccc1 5.07%
CCOC(=O)c1cc(NC(=O)c2ccc(F)cc2)c(=O)n2c1oc1ccccc12 -17.2%
O=C(Nc1cccc(Cl)c1N1CCOCC1)c1cccnc1 -6.75%
Cc1ccc2cccc(NC(=O)c3cccc4ccccc34)c2n1 -5.31%
COc1ccc(NS(=O)(=O)c2cc(NC(=O)/C=C/c3cc(OC)c(OC)c(OC)c3)ccc2N2CCCCC2)cc1 -12.4%
NS(=O)(=O)c1ccc(NC(=O)COC(=O)c2c3c(nc4ccccc24)/C(=C\c2ccc4c(c2)OCO4)CCC3)cc1 -21.8%
CC(C)(C)OC(=O)N(Cc1ccccc1)Cc1ccc(OCc2cccc(NC(=O)c3ccccc3)c2)cc1 -19.1%
Cc1sc2nc(CC(N)=O)[nH]c(=O)c2c1-c1ccccc1 1.14%
O=C(/C=C/c1ccccc1)N/C(=C/c1ccccc1)C(=O)Nc1ccccc1O 17.7%
Cc1c(C)n(Cc2ccc(Cl)cc2)c2ccc(C(=O)N3CCN(c4ccccc4F)CC3)cc12 -26.6%
O=C(Cn1cnc2c(OCc3ccccc3)ncnc21)NCc1nc2ccccc2[nH]1 4.45%
Cc1ccc(O)c(NC(=O)c2cc(-c3ccc(F)cc3)no2)c1 12.9%
COc1ccc(NS(=O)(=O)c2ccc(O)c(C(=O)OCC(=O)NC3CCCCC3)c2)cc1 11.7%
CCN(CC)CCn1c(N)c(S(=O)(=O)c2ccccc2)c2nc3ccccc3nc21 -2.15%
COc1cccc(C2C(C(=O)Nc3ccc(C)cc3C)=C(C)Nc3c(C(=O)Nc4ccccc4)cnn32)c1 (configuration not stated) 10.7%
CCSc1nnc(NC(=O)c2cc(=O)c3cc(C)c(C)cc3o2)s1 -0.281%
CCOC(=O)C1=C(CN2CCc3ccccc32)NC(=O)NC1c1cccc([N+](=O)[O-])c1 (configuration not stated) -21.3%
Cc1sc2ncn(CC(=O)NCCCC(=O)N3CCN(c4ccccc4F)CC3)c(=O)c2c1C 3.37%
Cc1cccc(N2C(=O)c3ccc(C(=O)Nc4cccc(C(=O)O)c4)cc3C2=O)c1 6.82%
CN(C)S(=O)(=O)c1ccc(NC(=O)N2CCOCC2)cc1 12.1%
O=C(CCCn1c(SCC(=O)c2ccccc2)nc2ccccc2c1=O)NCC1CCCO1 (configuration not stated) -22%
Cc1ccc(NC(=O)COc2ccc(/C=N\NC(=O)c3cccnc3)cc2)cc1C -21.1%
O=S(=O)(Nc1ccc2ccccc2c1)N1CCCCC1 21.5%
COc1ccc(NC(=O)CNC(=O)Cc2ccccc2)cc1OC -12.4%
CSC(=S)N/N=C/c1c[nH]c2ccccc12 3.83%
Cc1ccc(F)cc1NC(=O)CCSc1nc(-c2ccco2)cc(C(F)(F)F)n1 -13.2%
CCC(=O)OCCNc1nc(-c2ccccc2)nc2ccccc12 10.9%

Potency, active:
Cc1ccc(C)c(N2CCN(C(=O)Cn3ncn4cccc4c3=O)CC2)c1 23.1 µM
CC1=CC(C)(C)N(C(=O)CSc2nnc(-c3ccccc3)o2)c2ccc(C)cc21 25.9 µM
Cc1oc2c(c1C(=O)N1CCOCC1)C(=O)c1ccccc1C2=O 16.4 µM
O=C(Cc1c(F)cccc1Cl)Nc1ncc([N+](=O)[O-])s1 16.4 µM
COc1ccc(C(=O)NC(=S)NNC(=O)c2c(-c3ccccc3)noc2C)cc1 23.1 µM
CCOc1ccc(S(=O)(=O)N2CCCCC2)cc1NC(=O)CN1CCCC1c1cccs1 (configuration not stated) 8.2 µM
O=C(Nc1ccn(Cc2ccccc2F)n1)c1ccc(COc2ccc(Cl)cc2Cl)o1 25.9 µM
CC(=O)c1c(C)[nH]c(C(=O)OCC(=O)Nc2sc3c(c2C#N)CCCC3)c1C 18.4 µM
Cn1c2ccccc2c2c(C(=O)N3CCN(c4ccc(F)cc4)CC3)cn(C3CCCC3)c(=O)c21 25.9 µM
CCc1cccc2c3c([nH]c12)C(CC)(CC(=O)O)OCC3 (configuration not stated) 10.3 µM
Cc1ccc(NC(=O)c2cccc(S(=O)(=O)N3CCCc4ccccc43)c2)nc1 10.3 µM
Cc1ccc(C(=O)Oc2coc(CSc3nnc(NC(=O)c4cccs4)s3)cc2=O)cc1C 14.6 µM
O=C1Nc2ccc(Br)cc2/C1=N/N=C/C1=C(N2CCOCC2)C(=C\c2ccccc2)/CC1 20.6 µM
Cc1c(C(=O)N2CCCC2)oc2c1-c1nn(CC(=O)NCc3ccc(OC(C)C)cc3)cc1CC2 20.6 µM
CC(=O)OC(C)C[N+](C)(C)C (configuration not stated) 0.461 µM
C=CCC[C@@H](Cc1ccc(F)cc1)C(=O)OC[C@H](Cc1c[nH]c2ccccc12)NC(=O)[C@@H](CC=C)CC(=O)N(CCO)Cc1ccccc1 20.6 µM
Cc1ccc(Nc2nc(CSc3nnc(-c4ccncc4)n3-c3ccccc3C)cs2)cc1 9.2 µM
CCOC(=O)N1CCN(C(=O)c2ccc(S(=O)(=O)Nc3cccc(C(F)(F)F)c3)cc2)CC1 18.4 µM
O=C(CN1CCN(c2nc(-c3ccccc3)cs2)CC1)NCc1ccc2c(c1)OCO2 23.1 µM
CCOC(=O)c1cnc(-n2nc(C)cc2C)nc1NNc1cc(C)nc(-c2ccccc2)n1 4.11 µM
O=C(c1ccc(C(F)(F)F)cc1)N1CCC(c2nc(-c3ccc(S(=O)(=O)N4CCCC4)cc3)no2)CC1 7.31 µM
